Growth data for 38 compounds are collected here from PubChem BioAssay (NCI).

The panel holds about 83,000 compounds, 20% with a hit somewhere; the sample as a whole holds those more often.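 Single-concentration screen, 48 h exposure, 96-well plates. Endpoint: percent growth. Below 10 = active.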 A number with no mark means an inactive call. The source made the active and inactive calls.

The subject of one test is HCC-2998 colon. Put plainly: NCI-60 one-dose screen, 48 h (100 = growth as untreated, 0 = no growth, -100 = all killed). The settings on record: 10 µM unless noted.
As to `O=S(=O)(c1ccc(N/N=C\c2ccccc2)cc1)c1ccc(N/N=C/c2ccccc2)cc1`, the growth was 66.4%.

Consider `CC1(C)[C@H](O)CC[C@]2(C)[C@@H]1CC[C@@]13C[C@@H](CC[C@H]12)[C@@](O)(CO)C3`, for which the growth was 105%.

As to `COc1ccccc1OCC(=O)N1CCCCCC1`, the growth is 108%.

As to `Cc1c2c(cc[n+]1Cc1ccccc1)c1ccc(OCc3ccccc3)cc1n2Cc1ccccc1`, the growth was -81.8% (active).

For the compound `CCn1cc(C2NC(=O)c3ccccc3N2)c2cccc(C)c21` (centres undefined), the growth is 9.07% (active).

In the case of `O=C(Cc1ccc(/C=C/C(=O)c2ncc[nH]2)cc1)Nc1ccc(C(F)(F)F)cc1`, the growth was 59.3%.

For the compound `COc1cccc(C(Cc2ccccc2)Nc2ccccc2)c1OC` (centres undefined), the growth is 91.2%.

As for `CCCCCCC/C=C/[C@H]1O[C@]2(O)C(=O)C=C3C[C@@H](O[C@@H]4O[C@H](CO)[C@@H](O)C(O)[C@@H]4O)C[C@@H]3[C@H]2C=C1C` (some centres undefined), the growth is 32.8%.

As for `CCOC(=O)N1CCc2c(sc3nc4nc[nH]n4c(=O)c23)C1`, the growth was 98.6%.

`Cc1nccc2c3ccc(OCc4cn(-c5ccc(Cl)cc5)nn4)cc3n(CCCc3ccccc3)c12`: the growth was 70.9%.

Consider `O=C1Nc2c(ccc(Cl)c2Cl)/C1=C/c1ccc(O)cc1`, for which the growth was 80.5%.

As to `C[C@@H]1CN(Cc2ccc(/C=C/c3n[nH]c4ccc5nc(-c6cn[nH]c6C(F)(F)F)c6c(c5c34)CCCC6)cc2)C[C@H](C)O1`, the growth is 27.6%.

Consider `COc1ccc(C(=O)c2cc3c(N)c(C(=O)Nc4cccc(OC)c4)sc3nc2C)cc1`, for which the growth is 19.5%.

In the case of `COc1ccc(/C(=C\c2ccccc2)C(=O)O)cc1OC`, the growth was 103%.

`C[C@]12CCc3nc(Nc4cccc(O)c4)sc3C1=CC[C@@H]1[C@@H]2CC[C@]2(C)/C(=N\NC(N)=S)CC[C@@H]12`: the growth was 65.3%.

In the case of `COc1ccc(-c2c(-c3ccccc3)noc2N)cc1OC`, the growth was 110%.

Turning to `COc1cc(-c2nc3occn3c2-c2ccnc(NCCNS(=O)(=O)c3ccc(Cl)cc3)n2)ccc1F`, the growth was 103%.

Regarding `COc1cc(CCNc2nc3cc(N)cc(N)c3nc2-c2ccccc2)cc(OC)c1`, the growth is -5.77% (active).

As to `CCC(=O)c1ccc(O)c(OC)c1`, the growth was 101%.

Regarding `N#Cc1ccc(-c2ccc3c(c2)NC(=O)/C3=C\c2ccc[nH]2)cc1`, the growth was 58.5%.

Regarding `C=C(C)[C@@H]1CC[C@]2(CO)CC[C@]3(C)[C@H](CC[C@@H]4[C@@]5(C)CCCNC(C)(C)[C@@H]5CC[C@]43C)[C@@H]12`, the growth was -5.02% (active).

As to `CC(=O)c1c(C)[nH]c(-c2nc3ccc(N4CCN(C)CC4)cc3[nH]2)c1-c1ccccc1`, the growth is 27.8%.

Turning to `CC[C@H](C)[C@@H]1NC(=O)[C@H](Cc2ccc(O)cc2)N(C)C(=O)[C@H](Cc2ccccc2)NC(=O)CN(C)C(=O)[C@@H]2CCCN2C(=O)[C@@H](Cc2ccccc2)N(C)C(=O)[C@H](CC(C)C)NC1=O`, the growth is -23.9% (active).

For `NC(=O)c1cccc(-c2cc(C(N)=O)ccc2Cl)c1`, the growth is 57.7%.

On to `N#C/C(=C\c1ccc(Br)cc1)n1nnc2cccc(F)c21`, for which the growth is 19.2%.

Turning to `CN1CCN(C(=O)OCc2nc3c(N4CCOCC4)nc(-c4ccccc4)nc3n2C)CC1`, the growth was -75.4% (active).

A further test relates to KM12 colon. The description is as above. The settings on record: 10 µM unless noted.
With `C=C(C)[C@@H]1CC[C@]2(C=O)CC[C@]3(C)[C@H](CC[C@@H]4[C@@]5(C)CCCNC(C)(C)[C@@H]5CC[C@]43C)[C@@H]12`, the growth is 58.6%.

With `COc1cc(OC)cc(C2C3=C(COC3=O)Nc3cc(OC)ccc32)c1` (centres undefined), the growth is -3.49% (active).

`CN1CCN(C(=O)[C@]2(C)CC[C@]3(C)CC[C@]4(C)C(=CC(=O)[C@@H]5[C@@]6(C)CCC(=O)NC(C)(C)[C@@H]6CC[C@]54C)[C@@H]3C2)CC1`: the growth is 98.1%.

Regarding `COc1cc(C2CC(c3cccc(Nc4ccncc4)c3)=NN2c2cc(Cl)cc(Cl)c2)cc(OC)c1OC` (centres undefined), the growth was -75.7% (active).

On to `COc1ccc(-c2ncc(-c3ccccc3)[nH]2)cc1OC`, for which the growth was 105%.

For the compound `CC(C)(C)OC(=O)N1C/C(=C\c2ccoc2)C(=O)/C(=C/c2ccoc2)C1`, the growth was 88.8%.

`Cc1ccc2nc3c(cc2c1)CSc1nnc(-c2ccc[nH]c2=S)n1N3`: the growth was 99.7%.

On to `COc1ccc(Nn2c(SCC(=O)Nc3nc(-c4ccc(Cl)cc4)cs3)nc(C)c2C)cc1`, for which the growth was 43.1%.

As for `C=C(C)[C@@H]1CC[C@]2(C(=O)NCCCN(CCC#N)CCC#N)CC[C@]3(C)[C@H](CC[C@@H]4[C@@]5(C)CCC(=O)C(C)(C)[C@@H]5CC[C@]43C)[C@@H]12`, the growth was 104%.

`Cc1ccc(C2CC(c3cccc(Nc4ccncc4)c3)=NN2c2ccc(Cl)cc2)cc1` (centres undefined): the growth is -89.3% (active).

Take `COc1cc(NCCCN(CC(C)C)C2CCCC2)c2ncccc2c1`: the growth is 93%.

Take `COc1ccc(Cn2nc3c(c2-c2cc(OC)c(OC)c(OC)c2)-c2oncc2CC3)cc1`: the growth is 70.9%.

For the compound `O=S(=O)(c1ccc(N/N=C\c2ccccc2)cc1)c1ccc(N/N=C/c2ccccc2)cc1`, the growth was 66.9%.

In the case of `CC1(C)[C@H](O)CC[C@]2(C)[C@@H]1CC[C@@]13C[C@@H](CC[C@H]12)[C@@](O)(CO)C3`, the growth is 116%.

`COc1ccccc1OCC(=O)N1CCCCCC1`: the growth was 97.3%.

For the compound `Cc1c2c(cc[n+]1Cc1ccccc1)c1ccc(OCc3ccccc3)cc1n2Cc1ccccc1`, the growth is -98.4% (active).

`CCn1cc(C2NC(=O)c3ccccc3N2)c2cccc(C)c21` (centres undefined): the growth was 15.9%.

For the compound `O=C(Cc1ccc(/C=C/C(=O)c2ncc[nH]2)cc1)Nc1ccc(C(F)(F)F)cc1`, the growth is -41.3% (active).

In the case of `COc1cccc(C(Cc2ccccc2)Nc2ccccc2)c1OC` (centres undefined), the growth is 99.6%.

In the case of `CCCCCCC/C=C/[C@H]1O[C@]2(O)C(=O)C=C3C[C@@H](O[C@@H]4O[C@H](CO)[C@@H](O)C(O)[C@@H]4O)C[C@@H]3[C@H]2C=C1C` (some centres undefined), the growth is 15.5%.

Regarding `CCOC(=O)N1CCc2c(sc3nc4nc[nH]n4c(=O)c23)C1`, the growth was 97.1%.

For `Cc1nccc2c3ccc(OCc4cn(-c5ccc(Cl)cc5)nn4)cc3n(CCCc3ccccc3)c12`, the growth was 35.2%.

Take `O=C1Nc2c(ccc(Cl)c2Cl)/C1=C/c1ccc(O)cc1`: the growth was 85.9%.

`C[C@@H]1CN(Cc2ccc(/C=C/c3n[nH]c4ccc5nc(-c6cn[nH]c6C(F)(F)F)c6c(c5c34)CCCC6)cc2)C[C@H](C)O1`: the growth is 19.8%.

`COc1ccc(C(=O)c2cc3c(N)c(C(=O)Nc4cccc(OC)c4)sc3nc2C)cc1`: the growth is 20.9%.

With `COc1ccc(/C(=C\c2ccccc2)C(=O)O)cc1OC`, the growth is 103%.

Regarding `C[C@]12CCc3nc(Nc4cccc(O)c4)sc3C1=CC[C@@H]1[C@@H]2CC[C@]2(C)/C(=N\NC(N)=S)CC[C@@H]12`, the growth is 13.5%.

On to `COc1ccc(-c2c(-c3ccccc3)noc2N)cc1OC`, for which the growth was 94.7%.

Take `COc1cc(-c2nc3occn3c2-c2ccnc(NCCNS(=O)(=O)c3ccc(Cl)cc3)n2)ccc1F`: the growth is 86.9%.

In the case of `COc1cc(CCNc2nc3cc(N)cc(N)c3nc2-c2ccccc2)cc(OC)c1`, the growth is 4.39% (active).

For the compound `CCC(=O)c1ccc(O)c(OC)c1`, the growth is 113%.

For `N#Cc1ccc(-c2ccc3c(c2)NC(=O)/C3=C\c2ccc[nH]2)cc1`, the growth is 60.8%.

As for `C=C(C)[C@@H]1CC[C@]2(CO)CC[C@]3(C)[C@H](CC[C@@H]4[C@@]5(C)CCCNC(C)(C)[C@@H]5CC[C@]43C)[C@@H]12`, the growth was 23.2%.

Turning to `CC(=O)c1c(C)[nH]c(-c2nc3ccc(N4CCN(C)CC4)cc3[nH]2)c1-c1ccccc1`, the growth was 39.7%.

As to `CC[C@H](C)[C@@H]1NC(=O)[C@H](Cc2ccc(O)cc2)N(C)C(=O)[C@H](Cc2ccccc2)NC(=O)CN(C)C(=O)[C@@H]2CCCN2C(=O)[C@@H](Cc2ccccc2)N(C)C(=O)[C@H](CC(C)C)NC1=O`, the growth is 1.4% (active).

Regarding `NC(=O)c1cccc(-c2cc(C(N)=O)ccc2Cl)c1`, the growth was 30.8%.

For `N#C/C(=C\c1ccc(Br)cc1)n1nnc2cccc(F)c21`, the growth is 7.22% (active).

With `CN1CCN(C(=O)OCc2nc3c(N4CCOCC4)nc(-c4ccccc4)nc3n2C)CC1`, the growth was -61.6% (active).
